Assay outcomes as filed in PubChem.
Shown is part of a subset that was picked to be rich in hits.
RmlC RmlD mix: mixture blocks RmlC and RmlD coupled enzyme activity; 0.39% of 110,000 active; AID 1532; RmlC/RmlD coupled enzyme inhibition, 384-well mixture HTS; inhibition, % at 5.5 µM; in the data active = inhibition above about 30%, passing the limit was not always enough; inconclusive = no clear call, values can overlap the other calls
HIV RNase H inh-1: blocks HIV-1 RNase H cleavage of RNA/DNA duplex; P04585; RT-RNase H RNA/DNA duplex cleavage, fluorescence; inhibition, % at 10 µM; 1.9% of 65,000 active; AID 565; in the data active = inhibition above about 50%
HIV RNase H inh-2: confirmation of HIV-1 reverse transcriptase RNase H inhibitors. shares compounds with HIV RNase H inh-1. Recombinant RT RNase H, fluorescent RNA/DNA duplex cleavage. inhibition, % at 10 µM. 39% of 1,000 active. AID 651; in the data active = inhibition above about 48%; inconclusive = no clear call, values can overlap the other calls
* hit, by the source's call; ? = inconclusive; nt = not tested or not shown.

SMILES | RmlC RmlD mix | HIV RNase H inh-1 | HIV RNase H inh-2
COC(=O)CNC(=O)/C=C/c1ccc(OC)cc1 | -29 | nt | nt
Cc1cc(NS(=O)(=O)c2ccccc2)c(C)c(Cl)c1O | 21 | 80* | -6
CN(C)CCCNS(=O)(=O)c1cc(Cl)ccc1Cl | 2 | 6 | nt
O=C(CSc1nc2c([nH]c3ccccc32)c(=O)n1-c1cccc(Cl)c1)N1CCOCC1 | 9 | 78* | 67*
CCCCCC(=O)Nc1cccc(C2=NOC3(C2)C[C@@H](C(N)=O)N(C(=O)c2ccc(Cl)cc2)C3)c1 (some centres not stated) | 7 | nt | nt
Cc1oc(-c2ccc(Cl)cc2)cc1-c1nn2c(-c3ccoc3C)nnc2s1 | 14 | 86* | 55*
CCc1cccc(N(C)C(N)=Nc2cccc3ccccc23)c1 | -9 | nt | nt
O=C1C=C(c2ccc3c(c2)OCO3)CCC1 | 8 | nt | nt
CCCCOC(=O)/C(=C\c1ccc([N+](=O)[O-])o1)NC(=O)c1ccccc1 | -8 | nt | nt
c1c2c(cc3sc(N4CCOCC4)nc13)OCO2 | -26 | 72* | 62*
COc1ccccc1CNC(=O)C1CC(c2ccccc2C(F)(F)F)=NO1 (configuration not stated) | 7 | nt | nt
Cc1ccc2c(SCC(=O)NCc3ccco3)nc(-c3ccc(F)cc3)nc2c1 | 8 | 75* | 55*
COc1cc(N=c2ssnc2Cl)cc(OC)c1OC | 12 | 91* | 76*
COc1ccc(N2C(=O)CC(Sc3nnc(-c4ccccc4)o3)C2=O)cc1 (configuration not stated) | -2 | -1 | nt
CC(C)CCCC(C)NS(=O)(=O)Cc1ccccc1 (configuration not stated) | -6 | nt | nt
O=C(/C=C/c1ccccc1)NCCc1ccccc1 | 7 | nt | nt
CCOc1cc(C(=O)CSc2nnc(CNc3ccc(Cl)cc3)o2)ccc1NC(=O)CC | -18 | 67* | 14
Cc1cc(C)c2nc3s/c(=C/c4ccccc4)c(=O)n3c2c1 | -4 | nt | nt
CN(C(=O)c1cccnc1)c1nnc(-c2cnccn2)s1 | 4 | -5 | nt
CCOC(=O)C1CCN(S(=O)(=O)c2c(C)n[nH]c2C)CC1 | -11 | -18 | nt
Clc1ccc(C(c2nnnn2CCc2ccccc2)N2CCSCC2)cc1 (configuration not stated) | 6 | nt | nt
O=C(Nc1ccc2c(c1)oc1ccccc12)c1ccc2c(c1)OCO2 | -6 | 27 | nt
CCSc1ccccc1C(=O)Nc1nncs1 | 9 | 56* | 18
CC1(C)CCC23CC[C@]4(C)C(OC2=O)(C3C1)[C@H]1O[C@H]1C1[C@@]2(C)CC[C@@H](O)C(C)(C)C2CC[C@]14C (some centres not stated) | 2 | nt | nt
Cc1ccc(-n2c(N)c(C(=O)N3CCN(C)CC3)sc2=S)cc1 | -4 | 93* | 63*
SMILES | RmlC RmlD mix | HIV RNase H inh-1 | HIV RNase H inh-2
CCOC(=O)c1c(C)oc2c1c1c(c3ccccc32)OCN(Cc2cccnc2)C1 | 4 | 17 | nt
CCOc1ccc(N(CC(=O)Nc2ccc3c(c2)OCCO3)S(=O)(=O)c2c(C)noc2C)cc1 | -12 | 56* | 12
O=C(Nc1ccc(Cl)cn1)c1ccc(-c2ccc(Cl)c(Cl)c2)o1 | -62 | nt | nt
COc1cccc(C(=O)Nc2ccccc2N2CCOCC2)c1 | 16 | -10 | nt
CCCc1cc(-n2ccnc2C)n2c(nc3ccccc32)c1C#N | nt | -8 | nt
Brc1ccc2[nH]c3nc(SCCN4CCOCC4)nnc3c2c1 | nt | 3 | nt
COC(=O)c1ccccc1NC(=O)CN1C(=O)C2CCCN2c2ncc(Cl)cc21 (configuration not stated) | -7 | 60* | ?
COc1cc(OC)c(C2C(C#N)=C(N)OC3=C2C(=O)CC(C)C3)cc1OC (configuration not stated) | 3 | 3 | nt
Nc1c(S(=O)(=O)c2cccc(Cl)c2)c2nc3ccccc3nc2n1/N=C/c1ccc(O)c(O)c1 | -2 | 92* | 58*
CCCNC(=O)C1(CC2CC(c3ccccc3)=NO2)CCN(C(=O)CCCCCBr)CC1 (configuration not stated) | -32 | nt | nt
FC(F)(F)c1ccc(CN2C[C@@H]3C(c4ccc(Cl)nc4)C4(c5ccccc5)CC3(C4)[C@H]2c2ccccc2)cc1 (some centres not stated) | -9 | nt | nt
Cc1ccc(C)c(Cn2c(=O)n(CCCC(=O)NCc3ccco3)c(=O)c3ccccc32)c1 | nt | -2 | nt
C#CCNC(=O)C1=C[C@H](c2ccc(C(F)(F)F)cc2)C[C@H](OCCCCO)O1 | 10 | nt | nt
CC1CCN(CCCNC(=O)c2coc3nc4ccccc4nc23)CC1 | 19 | 5 | nt
CCCc1cc(=O)oc2cc(C)c(CN3CCCC3)c(O)c12 | nt | 27 | nt
CCCNCc1cc(OC)c(OCCC)cc1Cl | 6 | nt | nt
COc1ccc(NCc2cc3cc(OC)ccc3[nH]c2=O)cc1 | -1 | 56* | 1
CCOC(=O)Cc1csc(NC(=O)c2cccc(N3C(=O)CCC3=O)c2)n1 | 7 | -17 | nt
